Screening data as filed in PubChem BioAssay.
This excerpt belongs to a sample that is enriched for hits.
Dicer inh: inhibitors of Dicer pre-microRNA processing, primary screen, biochemical, cat-ELCCA, chemiluminescence. 47,000 tested, 6% active. cat-ELCCA pre-miR-21 Dicer processing; hits give high values. Endoribonuclease Dicer (Homo sapiens), Q9UPY3. z-score at 25 µM; in the data active = z-score above about 3, passing the limit was not always enough;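 note: plate controls were vehicle for no effect and no enzyme for full effect; higher signal means more uncleaved substrate so more Dicer inhibition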
Active calls of the source: *.

SMILES | Dicer inh
O=C(Cc1ccc(Cl)cc1)c1ccc(O)cc1 | 0.6
COc1ccccc1C1Nc2ccccc2NC2=C1C(=O)CC(c1ccccc1)C2 (configuration not stated) | 1.7
CN(C)/C=N/S(=O)(=O)c1ccc(-n2nc(C(F)(F)F)cc2-c2cccs2)cc1 | -3.1
S=c1nc2sc3c(c2c(Nc2ccccc2)[nH]1)CCCC3 | -0.93
COc1ccc(C2/C(=C(\O)c3ccc(Cl)cc3)C(=O)C(=O)N2c2nnc(C)s2)cc1OC (configuration not stated) | 4.1*
CSc1sc(C(=O)NNC(=O)c2ccc(Cl)cc2)cc1S(=O)(=O)C(C)C | 2.4
COc1ccc(Oc2nc3c(c(=O)n(Cc4ccc(Br)cc4)c(=O)n3C)n2C)cc1 | 4.1*
Cc1cc(C(=O)N/N=C/c2ccccc2O)c2cc(Br)ccc2n1 | 5.6
CCCCOC(=O)C1=C(C)NC2=C(C(=O)CCC2)C1c1cc2c(cc1Br)OCO2 (configuration not stated) | 0.09
CCSCCOC(=O)C1=C(C)NC2=C(C(=O)CC(c3cccs3)C2)C1c1ccc(F)cc1 (configuration not stated) | 0.18
CSc1nnc(-c2csc(S(=O)(=O)Nc3cccc(Cl)c3)c2)n1C | 1.9
N#CC(=Nc1ccc(F)cc1F)C1=C(O)c2ccccc2C1=O | -3.2
CSc1nc2ccccc2[nH]1 | 28
ONC=Nc1ccccc1Sc1nc2c(Cl)cc(Cl)cc2s1 | -0.65
CCOC(=O)c1cc(C(C)(C)C)nn1Cc1c(C)cc(C)cc1C | -1.9
COc1ccc(C2CC(=O)C3=C(C2)NC(C)=C(C(=O)OC2CCCC2)C3c2ccc(OC)cc2)cc1 (configuration not stated) | -0.2
CC(C)OC(=O)C(C)Oc1ccc2c(=O)c(Oc3ccccc3Br)coc2c1 (configuration not stated) | -0.2
Cc1ccc2nc(C3CCCCC3)cc(C(=O)O)c2c1 | 8.6
CCOC(=O)c1c(N/N=C(\C)c2ccc(Br)cc2)n[nH]c1C | 3
Cc1cc(NC(=O)NCc2sccc2C)c(C(F)(F)F)o1 | -2.8
COc1ccc(C(CC(=O)c2cccs2)SCCO)cc1OC (configuration not stated) | -1.2
Cc1ccc(N(c2ccc(C)cc2)c2cccnc2)cc1 | -0.31
Nc1nonc1-c1nc2ccccc2n1Cc1ccc(Cl)cc1 | 1.1
O=C(CSc1nc2ccccc2nc1N1CCOCC1)Nc1cccc(Br)c1 | 3.2*
Oc1c(C(c2ccc(F)cc2)N2CCCCC2)ccc2cccnc12 (configuration not stated) | 3.7*
SMILES | Dicer inh
CC(C)(C)C(=O)OC12C=CC(O1)C1C(=O)N(c3cc(C(F)(F)F)cc(C(F)(F)F)c3)C(=O)C12 (configuration not stated) | 1.4
CC1CCCN(S(=O)(=O)c2ccc(N3CCOCC3)nc2)C1 (configuration not stated) | -1.1
CCOC(=O)C1(CC(=O)c2ccc(F)cc2)C(=O)Oc2ccccc2C1c1ccccc1 (configuration not stated) | 2.9
CSc1nnc(SC)n1CCNC(=O)c1cccc(Cl)c1 | -0.27
CCOC(=O)CSc1nc(N2CCOCC2)c2c(c1C#N)CC(C)(C)OC2 | -1.3
N#C/C(=N\Nc1ccc(Cl)cc1)C(=O)C1CC1 | 2.5
O=C1C(=O)N(c2ccccc2)C(=S)/C1=C(\O)c1ccc(Cl)cc1 | -2.2
Nc1ccc2oc(-c3ccccc3F)nc2c1 | 2.3
COC(=O)c1ccc(CN(C)C)o1 | 5.8*
N#Cc1c(C(F)(F)F)cc(-c2ccccc2)nc1SCC(=O)c1ccccc1 | -0.73
CC(C)C(=O)Oc1ccc2c(c1)oc(=O)c1ccccc12 | -0.79
Cc1c(Cc2ccc(Cl)cc2)c(NCCCn2ccnc2)n2c(nc3ccccc32)c1C#N | 4.4*
N#C/C(=C\c1ccc(Cl)cc1Cl)C(N)=S | -0.55
CCSc1sc(C#N)c2c1C(=O)CC(C)(C)C2 | 3.6*
O=C(Nc1ccc(Cl)cc1O)c1ccco1 | 5.7*
O=C(N=S1CCN(c2sccc2[N+](=O)[O-])CC1)Nc1ccc(Cl)cc1Cl | -0.17
CCc1nnc(NC(=O)c2ccc3nsnc3c2)s1 | 0.27
Cc1ccc(N=Nc2c(C)[nH]n(-c3ccccc3)c2=O)c(C)c1 | 0.73
O=C(Nc1cccc2[nH]ccc12)C1CCCCC1 | 2.6
Cc1cc(=O)n2ncnc2n1CC(=O)NN | 3.1*
CSc1sc(Br)c2c1/C(=N/OC(=O)c1ccc(Cl)cc1)CC(C)(C)C2 | 0.2
COCCCN1C(=O)C(=O)/C(=C(/O)c2ccc(C)cc2)C1c1ccc(O)c(OC)c1 (configuration not stated) | -1.2
c1ccc2c(c1)nc1n2CN(CCN2CCOCC2)CN1 | 3.2*
CC(C)(C)c1ccc(-c2nnc3sc(-c4cnccn4)nn23)cc1 | -1.5
Clc1ccc(N2C=Nc3cc(Cl)c(Cl)cc3C2)cc1Cl | 3.1*
SMILES | Dicer inh
NC(N)=N/N=C/c1ccc(Cl)c(Cl)c1 | 0.83
CCOC(=O)c1sc(SC)c(S(C)(=O)=O)c1N | -0.95
O=C(CCSc1c(Cl)cccc1Cl)c1ccco1 | 1.2
Cc1cccc2nc(CSc3nnnn3-c3ccccc3)cn12 | 6.5*
CCc1ccc(C2C(C#N)=C(C)NC3=C2C(=O)CCC3)cc1 (configuration not stated) | 0.32
O=S(=O)(c1ccc(Cl)c2ccccc12)N1CCN(c2ccccc2)CC1 | 1.5
CCC/C(O)=C(/C=Nc1ccccc1C(=O)OC)C(=O)OCC | 3.2*
Oc1cc2c(cc1C(c1ccc(C(F)(F)F)cc1)N1CCCCC1)OCO2 (configuration not stated) | 3.8*
CC(=O)O/N=C/c1ccc2c(c1)CCO2 | -0.47
COc1cccc(-c2nnc(SCc3ccc(Br)cc3)o2)c1 | 0.26
Cc1ccc(Nc2nc(C3(C)CC(C(C)C)C(=O)O3)cs2)cc1 (configuration not stated) | -0.38
CCOC(=O)N/N=C(\C)c1ccc(C)cc1 | 1.2
CCOC(=O)CSC(=S)Nc1ccc(Cl)cc1 | 0.5
c1ccc2[nH]c(CN3CCCCC3)nc2c1 | -0.54
C#CCn1c2ccccc2c2ccccc21 | -1
Cn1c(=O)c([N+](=O)[O-])c(O)c2ccccc21 | 1.5
CN(CCO)c1nc2c([nH]1)c(=O)[nH]c(=O)n2C | 0.81
O=C(c1ccc(Cl)cc1)N1CCc2sccc2C1c1ccc(C(F)(F)F)cc1 (configuration not stated) | -1.5
CCN(CC)CCCNC(=O)Cn1cnc2c1c(=O)n(C)c(=O)n2C | 2.1
Nc1nnc(SCC(=O)Nc2nc(-c3ccccc3)cs2)s1 | 0.7
S=c1[nH]c2c(Cl)cc(Cl)cc2s1 | -0.57
